Laboratory results reported in ChEMBL document CHEMBL3988442, “University of Dundee, Small-Polar-MMV Screening Library” (2021).
For some assays here: Entries with a potency or affinity are not part of this list.

Key:
Set-up in all cases: scale not given: direction of the effect not stated beside the values
[1] = target: Protein translocase subunit SecA (Escherichia coli (strain K12)) (UniProt P10408); test: Assay to Identify E. coli SecA ATPase Inhibitors; format: functional; settings: 30 µM
[2] = target: T1, Ubiquitin-activating enzyme e1, putative (Leishmania donovani (strain BPK282A1)) (UniProt E9BSI1); test: Leishmania donovani Ubiquitin Activating Enzyme (LdE1); format: functional; settings: 30 µM
T1 sequence (whole entry): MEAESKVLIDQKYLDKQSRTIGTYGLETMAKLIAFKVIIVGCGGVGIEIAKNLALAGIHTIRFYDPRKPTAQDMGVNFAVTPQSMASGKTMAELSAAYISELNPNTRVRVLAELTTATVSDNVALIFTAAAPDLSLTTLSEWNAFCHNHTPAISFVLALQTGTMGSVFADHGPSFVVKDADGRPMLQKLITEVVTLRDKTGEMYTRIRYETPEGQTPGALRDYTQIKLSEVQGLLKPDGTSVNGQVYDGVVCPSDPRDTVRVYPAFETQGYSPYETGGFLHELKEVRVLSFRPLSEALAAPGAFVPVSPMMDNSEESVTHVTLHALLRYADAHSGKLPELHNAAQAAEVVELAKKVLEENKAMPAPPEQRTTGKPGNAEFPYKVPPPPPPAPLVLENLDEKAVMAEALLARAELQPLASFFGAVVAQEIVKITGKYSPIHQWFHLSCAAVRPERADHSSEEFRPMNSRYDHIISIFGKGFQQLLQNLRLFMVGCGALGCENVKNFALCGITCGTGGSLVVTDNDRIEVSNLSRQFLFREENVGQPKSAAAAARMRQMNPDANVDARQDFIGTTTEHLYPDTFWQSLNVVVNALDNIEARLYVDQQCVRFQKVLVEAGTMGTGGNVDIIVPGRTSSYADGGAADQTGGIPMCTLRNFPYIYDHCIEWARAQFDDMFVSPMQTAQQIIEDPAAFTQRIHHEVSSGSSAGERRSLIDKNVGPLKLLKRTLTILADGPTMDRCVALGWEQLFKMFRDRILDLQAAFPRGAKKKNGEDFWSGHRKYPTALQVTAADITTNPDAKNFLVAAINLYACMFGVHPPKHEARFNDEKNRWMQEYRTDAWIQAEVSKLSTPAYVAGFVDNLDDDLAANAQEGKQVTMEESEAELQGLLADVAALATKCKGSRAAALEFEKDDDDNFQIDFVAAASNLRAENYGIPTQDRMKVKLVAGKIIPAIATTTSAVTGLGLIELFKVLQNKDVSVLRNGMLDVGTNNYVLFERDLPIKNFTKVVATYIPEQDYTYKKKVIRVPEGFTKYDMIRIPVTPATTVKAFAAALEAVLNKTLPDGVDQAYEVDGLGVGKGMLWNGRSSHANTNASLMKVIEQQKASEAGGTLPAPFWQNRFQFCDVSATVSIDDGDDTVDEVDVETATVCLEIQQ

[3] = target: AMP-activated protein kinase, AMPK (Homo sapiens) (UniProt P54646+O43741+P54619+Q9UGJ0+Q9Y478+Q13131+Q9UGI9); test: AMP-dependent Kinase enzyme assay. An in vitro enzyme assay that detects ADP turnover that is directly proportional to AMPK activity. This uses naive AMPK that is activated during the assay with MK-8722; format: functional; settings: 30 µM
[4] = target: Sialic acid-binding Ig-like lectin 9 (Homo sapiens) (UniProt Q9Y336); test: Hs-Siglec9 ALPHAscreen SOP 20170721; settings: 10 µM
Sialic acid-binding Ig-like lectin 9 (Homo sapiens), sequence (Q9Y336 whole entry): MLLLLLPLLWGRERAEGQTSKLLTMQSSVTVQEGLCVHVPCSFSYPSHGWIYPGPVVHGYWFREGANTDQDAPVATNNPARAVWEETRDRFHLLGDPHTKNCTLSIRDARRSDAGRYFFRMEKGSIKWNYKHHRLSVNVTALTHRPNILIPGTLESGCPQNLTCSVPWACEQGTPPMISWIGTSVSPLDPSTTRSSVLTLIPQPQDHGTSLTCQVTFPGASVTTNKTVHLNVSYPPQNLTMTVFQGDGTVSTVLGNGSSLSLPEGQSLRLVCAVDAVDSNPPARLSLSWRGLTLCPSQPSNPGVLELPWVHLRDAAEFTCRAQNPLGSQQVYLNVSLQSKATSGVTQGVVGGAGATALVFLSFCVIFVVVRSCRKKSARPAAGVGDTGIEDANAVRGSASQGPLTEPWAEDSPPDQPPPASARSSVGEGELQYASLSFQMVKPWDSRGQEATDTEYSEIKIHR

Trypanosoma cruzi = test: Trypanosoma cruzi phosphomannomutase and mannose-1-phosphate guanylyltransferase assay; format: functional; settings: 10 µM
[5] = target: T2, Arginase-2, mitochondrial (Homo sapiens) (UniProt P78540); test: in vitro enzyme assay to detect the production of urea directly proportional to the activity of Arginase II; format: functional; settings: 33.3 µM; also: in the data most compounds retested in dose-response had high values
T2 sequence (whole entry): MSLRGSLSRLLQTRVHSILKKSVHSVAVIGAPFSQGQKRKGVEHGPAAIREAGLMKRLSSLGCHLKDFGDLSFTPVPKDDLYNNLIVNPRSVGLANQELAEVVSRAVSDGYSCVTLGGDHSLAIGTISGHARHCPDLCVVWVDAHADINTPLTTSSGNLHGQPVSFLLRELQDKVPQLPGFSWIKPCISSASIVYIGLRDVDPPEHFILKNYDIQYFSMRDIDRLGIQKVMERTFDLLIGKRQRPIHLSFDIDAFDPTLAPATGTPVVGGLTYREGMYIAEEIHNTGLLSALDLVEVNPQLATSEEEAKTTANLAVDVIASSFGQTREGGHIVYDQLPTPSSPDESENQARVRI

[6] = target: T3, Proteasome subunit beta (Trypanosoma cruzi) (UniProt O96673); test: Trypanosoma cruzi proteasome chymotrypsin-like activity (TcProtChymo) assay.; also: in the data most compounds retested in dose-response had high values; format: functional; settings: 9.37 µM
T3 sequence (whole entry): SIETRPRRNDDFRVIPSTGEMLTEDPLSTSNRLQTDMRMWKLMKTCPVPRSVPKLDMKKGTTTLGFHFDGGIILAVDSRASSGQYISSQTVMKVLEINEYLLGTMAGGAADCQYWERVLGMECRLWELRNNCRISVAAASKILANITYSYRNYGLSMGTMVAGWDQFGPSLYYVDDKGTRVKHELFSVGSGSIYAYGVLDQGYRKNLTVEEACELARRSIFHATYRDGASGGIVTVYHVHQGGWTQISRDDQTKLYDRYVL

Homo sapiens = species on record: Homo sapiens; test: To identify inhibition of the IFN signalling (Jak-Stat) pathway via expression of an eGFP reporter gene under the control of an IFN-stimulated response element (ISRE) containing MxA promoter.; format: functional; settings: 30 µM
[7] = target: T4, Tyrosyl-tRNA synthetase, putative (Trypanosoma cruzi (strain CL Brener)) (UniProt Q4DSP6); test: Trypanosoma cruzi tyrosyl tRNA synthetase (TcYRS) _High Tyrosine SOP; format: functional; settings: 30 µM; also: in the data most compounds retested in dose-response had high values
T4 sequence (whole entry): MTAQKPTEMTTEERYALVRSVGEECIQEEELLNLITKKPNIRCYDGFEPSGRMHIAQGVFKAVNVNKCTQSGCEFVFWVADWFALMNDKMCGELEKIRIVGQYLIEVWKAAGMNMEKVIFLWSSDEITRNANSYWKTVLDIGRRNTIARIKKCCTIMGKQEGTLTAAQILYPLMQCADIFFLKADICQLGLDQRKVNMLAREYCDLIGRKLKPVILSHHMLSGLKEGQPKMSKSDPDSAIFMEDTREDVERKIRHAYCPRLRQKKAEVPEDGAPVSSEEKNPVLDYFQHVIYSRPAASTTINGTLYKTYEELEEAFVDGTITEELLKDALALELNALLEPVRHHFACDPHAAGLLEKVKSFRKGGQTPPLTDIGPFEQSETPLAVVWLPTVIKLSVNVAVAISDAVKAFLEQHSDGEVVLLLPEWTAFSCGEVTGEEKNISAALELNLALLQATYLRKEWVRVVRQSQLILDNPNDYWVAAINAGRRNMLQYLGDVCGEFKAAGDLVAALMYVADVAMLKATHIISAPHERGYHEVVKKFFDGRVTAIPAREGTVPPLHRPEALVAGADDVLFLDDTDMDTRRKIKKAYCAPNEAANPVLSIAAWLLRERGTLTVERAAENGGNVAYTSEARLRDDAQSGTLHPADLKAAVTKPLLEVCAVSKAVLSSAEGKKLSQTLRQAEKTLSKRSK

[8] = target: T4, Tyrosyl-tRNA synthetase, putative (Trypanosoma cruzi (strain CL Brener)); test: Trypanosoma cruzi tyrosyl tRNA synthetase (TcYRS) SOP; format: functional; settings: 30 µM
[9] = target: Chromo domain-containing protein 1 (Saccharomyces cerevisiae (strain ATCC 204508 / S288c) (Baker's yeast)) (UniProt P32657); test: ScCHD-1 Enzyme Inhibition Assay; format: functional; settings: 30 µM; also: in the data most compounds retested in dose-response had high values
Chromo domain-containing protein 1 (Saccharomyces cerevisiae (strain ATCC 204508 / S288c) (Baker's yeast)), sequence (P32657 whole entry, the tested form may be a part): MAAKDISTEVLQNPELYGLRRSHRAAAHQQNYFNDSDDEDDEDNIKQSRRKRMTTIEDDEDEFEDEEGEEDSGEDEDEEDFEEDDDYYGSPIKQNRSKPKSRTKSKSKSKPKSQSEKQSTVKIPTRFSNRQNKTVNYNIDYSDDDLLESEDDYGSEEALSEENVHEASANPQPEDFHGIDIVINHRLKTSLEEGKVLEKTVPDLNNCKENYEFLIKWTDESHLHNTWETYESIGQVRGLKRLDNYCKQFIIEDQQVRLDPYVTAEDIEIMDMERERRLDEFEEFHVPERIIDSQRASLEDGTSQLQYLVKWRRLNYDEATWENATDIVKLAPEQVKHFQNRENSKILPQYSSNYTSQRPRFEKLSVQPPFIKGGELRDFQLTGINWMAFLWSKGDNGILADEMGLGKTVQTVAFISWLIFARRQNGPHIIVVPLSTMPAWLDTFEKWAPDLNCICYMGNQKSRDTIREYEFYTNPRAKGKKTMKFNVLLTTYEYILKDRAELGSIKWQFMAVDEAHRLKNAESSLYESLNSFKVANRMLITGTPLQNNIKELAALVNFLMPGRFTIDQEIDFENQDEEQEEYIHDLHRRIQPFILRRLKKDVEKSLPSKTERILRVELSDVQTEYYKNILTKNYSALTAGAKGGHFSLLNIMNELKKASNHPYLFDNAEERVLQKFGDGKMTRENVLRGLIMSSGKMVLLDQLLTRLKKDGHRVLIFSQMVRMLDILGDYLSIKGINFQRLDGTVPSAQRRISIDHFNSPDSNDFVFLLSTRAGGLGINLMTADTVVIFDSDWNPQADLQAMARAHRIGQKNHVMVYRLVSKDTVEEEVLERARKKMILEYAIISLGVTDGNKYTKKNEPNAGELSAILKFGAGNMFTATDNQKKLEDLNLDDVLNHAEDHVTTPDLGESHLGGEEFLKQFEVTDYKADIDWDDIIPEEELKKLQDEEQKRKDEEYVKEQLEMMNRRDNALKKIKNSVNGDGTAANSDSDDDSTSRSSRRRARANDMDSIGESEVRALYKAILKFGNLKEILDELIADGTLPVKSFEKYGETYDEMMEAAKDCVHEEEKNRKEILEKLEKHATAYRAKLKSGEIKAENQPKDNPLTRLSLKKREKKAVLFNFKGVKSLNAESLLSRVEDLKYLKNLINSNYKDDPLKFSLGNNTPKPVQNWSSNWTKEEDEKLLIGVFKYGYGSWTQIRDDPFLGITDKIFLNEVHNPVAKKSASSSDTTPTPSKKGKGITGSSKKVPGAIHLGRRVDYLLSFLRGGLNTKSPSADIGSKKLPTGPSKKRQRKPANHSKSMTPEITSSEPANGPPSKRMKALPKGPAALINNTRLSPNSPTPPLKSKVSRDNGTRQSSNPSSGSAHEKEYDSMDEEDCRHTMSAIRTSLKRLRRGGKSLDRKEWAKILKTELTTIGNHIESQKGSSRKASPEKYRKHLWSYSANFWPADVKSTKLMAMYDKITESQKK

Protein translocase subunit SecA (Escherichia coli (strain K12)), sequence (P10408 whole entry): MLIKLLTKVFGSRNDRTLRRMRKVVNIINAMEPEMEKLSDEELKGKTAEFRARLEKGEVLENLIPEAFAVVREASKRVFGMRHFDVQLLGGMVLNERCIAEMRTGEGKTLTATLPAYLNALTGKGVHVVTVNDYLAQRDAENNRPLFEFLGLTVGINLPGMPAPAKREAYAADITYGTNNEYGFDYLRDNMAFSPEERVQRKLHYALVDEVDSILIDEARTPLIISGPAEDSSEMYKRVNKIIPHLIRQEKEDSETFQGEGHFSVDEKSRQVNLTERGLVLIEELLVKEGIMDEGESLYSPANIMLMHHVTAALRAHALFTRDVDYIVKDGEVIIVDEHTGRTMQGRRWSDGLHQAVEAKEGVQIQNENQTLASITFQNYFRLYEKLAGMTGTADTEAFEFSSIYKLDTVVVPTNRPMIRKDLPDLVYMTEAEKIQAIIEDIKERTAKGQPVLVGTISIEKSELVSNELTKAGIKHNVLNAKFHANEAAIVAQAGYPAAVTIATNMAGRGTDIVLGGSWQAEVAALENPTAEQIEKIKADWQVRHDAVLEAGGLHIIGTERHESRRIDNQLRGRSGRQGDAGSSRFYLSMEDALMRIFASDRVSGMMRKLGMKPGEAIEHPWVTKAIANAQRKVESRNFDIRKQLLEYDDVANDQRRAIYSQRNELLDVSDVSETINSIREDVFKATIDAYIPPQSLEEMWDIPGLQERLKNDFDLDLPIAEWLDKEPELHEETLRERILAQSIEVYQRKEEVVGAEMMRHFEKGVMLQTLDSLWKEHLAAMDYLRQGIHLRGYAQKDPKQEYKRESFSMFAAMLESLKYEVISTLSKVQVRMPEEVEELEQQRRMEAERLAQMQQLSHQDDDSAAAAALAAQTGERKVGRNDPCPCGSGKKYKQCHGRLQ

Row | Compound | Percent Effect [1] | Percent Effect [2] | Percent Effect [3] | Percent Effect [4] | Percent Effect (Trypanosoma cruzi) | Percent Effect [5] | Percent Effect [6] | Percent Effect (Homo sapiens) | Percent Effect [7] | Percent Effect [8] | Percent Effect [9]
1 | Cc1cccc(CN2C(=O)CO[C@@H]3CN(Cc4nccn4C)C[C@H]32)c1 | 0.226% | 10.8% | -0.86% | -6.69% | 3.91% | 25.8% | 20.5% | 12.6% | 9.9% | 18.3% | -3.16%
2 | Cc1cccc(NC(=O)NCCCn2nc3ccccn3c2=O)c1C | -5.55% | 2.7% | -32% | -5.5% | 0.0943% | 0% | -1.26% | 6.71% | 8.37% | 6.17% | -9.2%
3 | COCCN1C[C@@H]2CN(c3ncccn3)C[C@@H]2C1=O | -4.06% | 2.7% | 0.915% | -6.74% | -0.586% | -4.17% | 8.2% | -19.7% | 76.2% | -1.22% | 474%
4 | CCO[C@@H]1CCN(C(=O)c2cscn2)[C@@H]1Cc1cnn(C)c1 | -1.12% | 0% | 9.65% | 4.98% | -5.12% | 2.1% | -1.15% | 1.8% | 2.13% | 3.85% | 1.69%
5 | Cc1nnc(N2C[C@@H](OCCCn3cccn3)[C@H]3OCCC[C@H]32)s1 | -0.829% | 5.48% | -5.05% | 10.8% | 1.79% | -5.19% | 24.9% | -5.83% | 7.29% | 16.1% | -7.05%
6 | CC(C)OCCOCc1cccc(NC(=O)NCCn2ccnc2)c1 | -0.877% | 10.4% | -2.37% | 9.62% | 5.61% | -1.38% | 8.65% | -0.82% | -1.07% | 3.7% | -7.91%
7 | CCOCCN1CCn2c(C)nnc2C1 | 2.73% | 19% | 2.63% | -1.98% | -5.03% | -3.23% | 13.9% | 11.9% | 4.17% | 12.7% | -27.4%
8 | Cc1nnsc1C(=O)N1CCC2(CC1)c1nc[nH]c1CCN2CC(C)C | -4.82% | 5.33% | -0.152% | -8.33% | -1.46% | -2.08% | 12.4% | -1.57% | 1.64% | 6.17% | -5.05%
9 | c1csc(CN2C[C@@H]3OCCN(CC4CCCO4)[C@@H]3C2)c1 (some centres not stated) | -3.09% | 5.48% | -0.633% | 5.1% | -1.39% | -1.2% | 10.2% | 4.94% | 5.21% | 16.1% | 1.15%
10 | COc1cccc2c1OCC(CNC(=O)CNC(N)=O)C2 (configuration not stated) | -5.81% | 10.8% | -3.03% | 22.4% | 7.33% | 1.24% | 4.72% | -5.45% | 5.38% | 13.6% | -9.37%
11 | Cc1ccc(CNC(=O)NCc2cccnc2N(C)C)s1 | -4.97% | 15.6% | 7.34% | 4.07% | -4.68% | -3.2% | 1.35% | 19.1% | 8.74% | 12.2% | -5.69%
12 | CNS(=O)(=O)c1cc(C(=O)NC2CCOc3ccccc32)cc(C)c1C (configuration not stated) | -6.38% | -2.63% | 13.9% | -3.37% | -3.41% | -4.73% | 8.53% | -0.414% | 4.25% | 7.79% | 7.83%
13 | Cc1n[nH]c(C2CN(C(=O)Cn3ccccc3=O)CCO2)n1 (configuration not stated) | -8.02% | 1.27% | 4.25% | 2.29% | -1.13% | 2.37% | 6.35% | 1.57% | 0% | 2.53% | -9.48%
14 | c1cnc(-c2nc(CN3CCOC(Cn4cncn4)C3)cs2)nc1 (configuration not stated) | -3.88% | 29.7% | -7.99% | -4.32% | -0.66% | -12.8% | 9.91% | 18.1% | 1.48% | 13.6% | -6.92%
15 | CC(NC1(CNC(=O)CC(C)(C)C)CCOCC1)c1ccccc1 (configuration not stated) | -5.63% | 8.11% | 1.15% | 15.6% | -0.684% | 4.22% | 9.19% | -9.78% | 3.23% | 11.1% | -2.98%
16 | O=C(NCCNc1ncccn1)C1CC(=O)N(CC(F)(F)F)C1 (configuration not stated) | -0.757% | 16.2% | -5.02% | -3.51% | -7.26% | -4.81% | 5.59% | 16.5% | 9.36% | 13.6% | -6.16%
17 | COc1ccc(C2=C(C)C(N3CCc4ccccc4C3)=NS2(=O)=O)cc1 | -1.81% | -7.79% | 1.57% | -18% | 3.45% | 4.52% | 13.1% | 9.07% | -122% | -39.7% | 79.2%
18 | Cc1cc2ccccc2n1CCC(=O)NCc1ncc[nH]1 | -2.35% | 14.9% | 6.43% | -8.05% | -4.74% | -1.16% | 15.6% | 13.5% | 11.8% | 16.9% | -9.55%
19 | Cn1cc(CCC(=O)N2C[C@H]3CC[C@@H]2CN(Cc2ccccc2)C3)cn1 | -5.96% | 4.17% | 9.13% | -7.5% | -1.07% | -3.53% | 8.77% | -28.4% | 1.05% | 5.13% | -1.41%
20 | CCOC(C)c1nc(CN2CCN(c3nccc(C)n3)CC2)cs1 (configuration not stated) | -1.18% | 0% | -0.85% | -1.42% | 0.386% | -0.476% | 10.2% | -0.937% | -3.7% | 2.44% | -2.47%
21 | CN1CCc2c(C#N)c(NCc3ccco3)n3cnnc3c2C1 | -7.61% | 15.8% | 0.706% | 6.25% | 1.07% | 0% | 14.5% | -6.85% | 4.25% | 15.6% | -17.9%
22 | Nc1cc(CCCNC(=O)NC2CC2)nn1-c1ccccc1 | -3.6% | 5.48% | 1.41% | -7.75% | -6.27% | -6.82% | 14.7% | 3.12% | 0% | 5% | -2.26%
